In PubChem BioAssay AID1159580 (chemical genetic matrix, 2015):
Several values for one entry are separate records, joined by “and”; a condition that tells them apart may be missing. Equal entries are not always repeated. Screen size: about 5,500 compounds; about 2,000 (36%) were called active. Another 18% or so got no clear call; they are omitted. No stated cut-off is given here; in the data, active means normalized growth mostly below about 0.91 (no sharp cut-off); inconclusive means no clear call, values can overlap the other calls; inactive means mostly above about 0.92. The list shows a part of the results.

Experiment: chemical genetic growth profiling, strain panel (AID 1159580);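 further: tested at 20 µM; growth read once vehicle control cultures reached saturation at 30 °C; 1 = growth at the plate median or of vehicle wells; lower values mean less growth of the strain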
Settings: S. cerevisiae deletion strains, growth OD

Measured: normalized growth

Cc1cc(N)c2ccccc2[n+]1CCCCCCCCCC[n+]1c(C)cc(N)c2ccccc21
active: locus YAL013W, strain DEP1, hits give low values 0.0603 | locus YAL021C, strain ccr4, hits give low values 0.0693 | locus YAL026C, strain drs2, hits give low values 0.0714 | locus YAL030W, strain snc1, hits give low values 0.0625 | locus YAL040C, strain CLN3, hits give low values 0.0761 | locus YBL061C, strain skt5, hits give low values 0.066 | locus YBR009C, strain hhf1, hits give low values 0.0696 | locus YBR021W, strain FUR4, hits give low values 0.0907 | locus YBR023C, strain chs3, hits give low values 0.0647 | locus YBR171W, strain sec66, hits give low values 0.0836 | locus YBR229C, strain ROT2, hits give low values 0.0499 | locus YBR231C, strain swc5, hits give low values 0.0655 | locus YBR279W, strain paf1, hits give low values 0.105 | locus YCL011C, strain gbp2, hits give low values 0.0611 | locus YCL016C, strain dcc1, hits give low values 0.0686 | locus YCL029C, strain bik1, hits give low values 0.0664 | locus YCL061C, strain MRC1 (second series), hits give low values 0.0482 | locus YCL061C, strain MRC1, hits give low values 0.0691 | locus YCL069W, strain vba3, hits give low values 0.0657 | locus YCR088W, strain abp1, hits give low values 0.0654 | locus YDL005C, strain med2, hits give low values 0.0789 | locus YDL035C, strain GPR1, hits give low values 0.0543 | locus YDL040C, strain nat1, hits give low values 0.0635 | locus YDL074C, strain BRE1, hits give low values 0.0853 | locus YDL101C, strain DUN1, hits give low values 0.0584 | locus YDL134C, strain PPH21, hits give low values 0.0503 | locus YDL185W, strain tfp1, hits give low values 0.0607 | locus YDL192W, strain arf1, hits give low values 0.0659 | locus YDR001C, strain nth1, hits give low values 0.0643 | locus YDR069C, strain doa4, hits give low values 0.0664 | locus YDR101C, strain arx1, hits give low values 0.0626 | locus YDR137W, strain rgp1, hits give low values 0.0886 | locus YDR150W, strain NUM1, hits give low values 0.0524 | locus YDR159W, strain sac3, hits give low values 0.0966 | locus YDR162C, strain NBP2, hits give low values 0.0484 | locus YDR195W, strain ref2 0.14 | locus YDR297W, strain sur2, hits give low values 0.0628 | locus YDR318W, strain mcm21, hits give low values 0.0702 | locus YDR334W, strain swr1, hits give low values 0.0697 | locus YDR335W, strain msn5, hits give low values 0.0637 | locus YDR363W, strain ESC2, hits give low values 0.0798 | locus YDR388W, hits give low values 0.0589 | locus YDR392W, strain spt3, hits give low values 0.104 | locus YDR502C, strain sam2, hits give low values 0.066 | locus YEL003W, strain gim4, hits give low values 0.0587 | locus YEL037C, strain rad23, hits give low values 0.06 | locus YEL061C, strain CIN8 (second series), hits give low values 0.066 | locus YEL061C, strain CIN8, hits give low values 0.0508 | locus YER002W, strain NOP16, hits give low values 0.0717 | locus YER015W, strain faa2, hits give low values 0.064 | locus YER016W, strain bim1, hits give low values 0.0649 | locus YER110C, hits give low values 0.0798 | locus YER111C, strain swi4, hits give low values 0.0774 | locus YER155C, strain BEM2 (second series), hits give low values 0.0923 | locus YER155C, strain BEM2, hits give low values 0.0729 | locus YER167W, strain BCK2, hits give low values 0.0524 | locus YFR010W, strain ubp6, hits give low values 0.0738 | locus YGL078C, strain dbp3, hits give low values 0.0809 | locus YGL086W, strain mad1, hits give low values 0.0599 | locus YGL167C, strain pmr1, hits give low values 0.0819 | locus YGL173C, strain kem1, hits give low values 0.0682 | locus YGL227W, strain vid30, hits give low values 0.0671 | locus YGL240W, strain doc1, hits give low values 0.0823 | locus YGL248W, strain PDE1, hits give low values 0.0477 | locus YGL253W, strain hxk2, hits give low values 0.0575 | locus YGR078C, strain PAC10, hits give low values 0.0515 and 0.0686 | locus YGR135W, strain pre9, hits give low values 0.0652 | locus YGR229C, strain SMI1, hits give low values 0.0559 | locus YGR252W, strain gcn5, hits give low values 0.156 | locus YHR013C, strain ard1, hits give low values 0.116 | locus YHR027C, strain rpn1, hits give low values 0.0661 | locus YHR030C, strain SLT2, hits give low values 0.0523 | locus YHR079C, strain IRE1 (second series), hits give low values 0.0634 | locus YHR094C, strain hxt1, hits give low values 0.0669 | locus YHR129C, strain ARP1, hits give low values 0.087 | locus YHR142W, strain chs7, hits give low values 0.0778 | locus YHR200W, strain rpn10, hits give low values 0.0666 | locus YIL066C, strain RNR3, hits give low values 0.0524 | locus YIL073C, strain SPO22, hits give low values 0.118 | locus YIL125W, strain kgd1, hits give low values 0.0847 | locus YIR030C, strain dcg1, hits give low values 0.0641 | locus YJL092W, strain hpr5, hits give low values 0.062 | locus YJL095W, strain BCK1 (second series), hits give low values 0.0654 | locus YJL095W, strain BCK1, hits give low values 0.0618 | locus YJL115W, strain asf1, hits give low values 0.0762 | locus YJL129C, strain trk1, hits give low values 0.0876 | locus YJL134W, strain LCB3, hits give low values 0.0487 | locus YJL154C, strain vps35, hits give low values 0.0637 | locus YJL164C, strain tpk1, hits give low values 0.0693 | locus YJL166W, strain qcr8, hits give low values 0.0646 | locus YJL168C, strain set2, hits give low values 0.064 | locus YJL187C, strain SWE1 (second series), hits give low values 0.0504
